Bioassay records deposited in PubChem BioAssay by several laboratories.
CCHF vOTU inh-1 = CCHFV vOTU protease inhibitors, primary screen, biochemical, Pep-AMC substrate, fluorescence. AID 651958, 2012. inhibition, % at 11.5 µM. 370,000 tested, 0.55% active. Crimean-Congo hemorrhagic fever virus L polyprotein viral ovarian tumor (vOTU) protease …
RecA splice inh = Mtb RecA intein splicing inhibitors, primary screen, biochemical, fluorescence, HTS; Protein RecA (Mycobacterium tuberculosis (strain ATCC 25618 / H37Rv)), P9WHJ3; cell-free RecA intein splicing; inhibition, % (concentration not given with the values); 290,000 tested, 0.75% active; in the data active = inhibition above about 30%
DUSP3 inh = VHR1 phosphatase inhibitors, primary screen, biochemical, absorbance, uHTS; Dual specificity protein phosphatase 3 (Homo sapiens), P51452; recombinant VHR phosphatase, pNPP absorbance; inhibition, % at 13.3 µM; 290,000 tested, 0.52% active; AID 1654, 2009; in the data active = inhibition above about 50%
Target sequence (P51452 whole entry, looked up): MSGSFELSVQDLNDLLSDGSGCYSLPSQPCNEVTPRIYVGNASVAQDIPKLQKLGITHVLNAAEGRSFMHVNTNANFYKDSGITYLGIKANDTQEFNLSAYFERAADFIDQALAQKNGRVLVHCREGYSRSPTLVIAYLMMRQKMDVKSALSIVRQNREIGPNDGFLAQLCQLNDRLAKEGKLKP
3CLpro inhibitor = SARS-CoV 3CLpro protease inhibitors, primary screen, biochemical, quenched FRET; recombinant SARS-CoV 3CLpro, quenched FRET peptide cleavage; 290,000 tested, 0.14% active; inhibition, % at 6 µM; in the data active = inhibition above about 12%
CCHF vOTU inh-2 = CCHFV vOTU protease inhibitors, confirmation, biochemical, Pep-AMC substrate, fluorescence | AID 686976, 2013 | shares compounds with CCHF vOTU inh-1 | Recombinant CCHFV vOTU | 1,900 tested, 17% active | inhibition, % at 11.5 µM
Hits are given with their value. Compounds with a hit are over-represented: about 1.5% of the library has one in this group of screens. Rule as the data show it, unless noted: active = inhibition above about 30%; inactive = the rest.

Results for Nc1cccc2cc(S(=O)(=O)O)ccc12 ?
CCHF vOTU inh-1: 32; CCHF vOTU inh-2: 37

What do the screens show for `CC1COCC(C)N1C1=C(Cl)C(=O)c2ccccc2C1=O` (stereo not given)?
CCHF vOTU inh-1: 87; CCHF vOTU inh-2: 90

How did CCn1c(=O)cc(SCC(=O)NCc2cccnc2)c2ccccc21 do in these assays?
CCHF vOTU inh-1: inactive; RecA splice inh: inactive; DUSP3 inh: inactive; 3CLpro inhibitor: inactive

Results for O=C(O)c1ccc(NC(=O)C2C3CCC(C3)C2C(=O)O)cc1 (stereo not given) ?
CCHF vOTU inh-1: inactive; RecA splice inh: inactive; DUSP3 inh: inactive; 3CLpro inhibitor: inactive

How did CC(C)C[C@@H](CN1CCC[C@@H]1CN1C(=S)NC[C@@H]1Cc1ccccc1)N1C[C@H](Cc2ccc(O)cc2)N(CC2CCCCC2)C1=S do in these assays?
CCHF vOTU inh-1: 30; CCHF vOTU inh-2: inactive

Results for Nc1ccc(/C=C/c2ccc3ncccc3c2)cc1 ?
CCHF vOTU inh-1: inactive; RecA splice inh: inactive; DUSP3 inh: inactive; 3CLpro inhibitor: inactive

What do the screens show for `O=C1CC(NCc2ccncc2)C(=O)N1c1ccccc1` (stereo not given)?
CCHF vOTU inh-1: 35; RecA splice inh: inactive; DUSP3 inh: inactive; 3CLpro inhibitor: inactive; CCHF vOTU inh-2: inactive

What do the screens show for `CC1=NOC2(C1)N(C)c1ccccc1C2(C)C` (stereo not given)?
CCHF vOTU inh-1: inactive; RecA splice inh: inactive; DUSP3 inh: inactive; 3CLpro inhibitor: inactive

Results for Cc1onc(-c2ccccc2Cl)c1C(=O)N1CCC(Cc2ccccc2)CC1 ?
CCHF vOTU inh-1: 32; RecA splice inh: inactive; DUSP3 inh: inactive; 3CLpro inhibitor: inactive; CCHF vOTU inh-2: inactive

How did Nc1[nH]c(C(=O)c2ccc(Br)cc2)c(-c2ccc(Br)cc2)c1C(=O)NCc1cccc2ccccc12 do in these assays?
CCHF vOTU inh-1: inactive

Results for Cc1ccc2nc(C(C)(C)C)c(Cc3ccccc3C(F)(F)F)n2c1 ?
CCHF vOTU inh-1: 30; CCHF vOTU inh-2: inactive

How did Cc1ccc(-n2c(COc3ccccc3)nnc2SCC(=O)Nc2ccccc2-c2ccccc2)cc1 do in these assays?
CCHF vOTU inh-1: inactive

What do the screens show for `CCOC(=O)COc1ccc(S(=O)(=O)N2CCN(c3ccc(OC)cc3)CC2)cc1`?
CCHF vOTU inh-1: 30; RecA splice inh: inactive; DUSP3 inh: inactive; 3CLpro inhibitor: inactive; CCHF vOTU inh-2: inactive

How did CN1CCN(CC(=O)n2c3c(c4ccccc42)CCCC3)CC1 do in these assays?
CCHF vOTU inh-1: 45; RecA splice inh: inactive; DUSP3 inh: inactive; 3CLpro inhibitor: inactive; CCHF vOTU inh-2: inactive

What do the screens show for `Cc1c(NC(=O)C(C)OC(=O)c2ccc([N+](=O)[O-])s2)c(=O)n(-c2ccccc2)n1C` (stereo not given)?
CCHF vOTU inh-1: 41; DUSP3 inh: inactive; 3CLpro inhibitor: inactive; CCHF vOTU inh-2: 45

How did Cc1ccccc1-c1nnnn1C1CCS(=O)(=O)C1 (stereo not given) do in these assays?
CCHF vOTU inh-1: inactive; RecA splice inh: inactive; DUSP3 inh: inactive; 3CLpro inhibitor: inactive

How did COc1ccc(NS(=O)(=O)c2cccc(C(=O)NNC(=O)CNC(=O)c3cccc(C)c3)c2)cc1 do in these assays?
CCHF vOTU inh-1: inactive; RecA splice inh: inactive; DUSP3 inh: inactive; 3CLpro inhibitor: inactive

Results for O=C(C1CCCO1)N1CCN(C2=Nc3ccccc3Sc3ccccc32)CC1 (stereo not given) ?
CCHF vOTU inh-1: inactive

Results for COC(=O)[C@]12C[C@H](CC(=O)N3CCC(c4ccccc4)CC3)C(=O)N(Cc3ccc4c(c3)OCO4)C1=C[C@H](C(C)(C)C)O[C@@H]2C ?
CCHF vOTU inh-1: 30; CCHF vOTU inh-2: inactive

What do the screens show for `COc1ccc(C2CC(=O)C(c3ccc(F)cc3)=CN2Cc2ccccc2)cc1` (stereo not given)?
CCHF vOTU inh-1: inactive

Results for CN(Cc1ccccc1)C(=O)OCc1cn(Cc2cccc(C(F)(F)F)c2)nn1 ?
CCHF vOTU inh-1: inactive

What do the screens show for `Cc1cccc(C)c1NC(=O)C(c1ccccc1OC(F)(F)F)N1CCN(C)CC1` (stereo not given)?
CCHF vOTU inh-1: inactive

Results for Cc1ccc(Nc2cc(-n3cccn3)ncn2)c(C)c1 ?
CCHF vOTU inh-1: 64; RecA splice inh: inactive; DUSP3 inh: inactive; 3CLpro inhibitor: inactive; CCHF vOTU inh-2: inactive

What do the screens show for `Cc1nc(C(F)(F)F)ccc1C(=O)N1CCC1(C)C(=O)Nc1ccc2c(c1)OCO2` (stereo not given)?
CCHF vOTU inh-1: inactive

Results for O=[N+]([O-])c1ccc2[nH]c(O)c(N=NC(=S)NCC3CCCO3)c2c1 (stereo not given) ?
CCHF vOTU inh-1: inactive; RecA splice inh: inactive; DUSP3 inh: inactive; 3CLpro inhibitor: inactive

How did CCOC(=O)Nc1nc(-c2ccc(Cl)cc2Cl)cs1 do in these assays?
CCHF vOTU inh-1: inactive; RecA splice inh: inactive; DUSP3 inh: inactive; 3CLpro inhibitor: inactive

What do the screens show for `CNC(=O)CCCCCNS(=O)(=O)c1ccc(C)cc1`?
CCHF vOTU inh-1: 31.0; RecA splice inh: inactive; DUSP3 inh: inactive; 3CLpro inhibitor: inactive; CCHF vOTU inh-2: inactive

What do the screens show for `CCc1noc(C)c1C(=O)Nc1ccc(Cl)c(S(=O)(=O)N2CCCCC2)c1`?
CCHF vOTU inh-1: 32.0; RecA splice inh: inactive; CCHF vOTU inh-2: inactive

Results for CCOC(=O)c1ccc(N2C(=O)c3n[nH]c(C)c3C2c2cccnc2)cc1 (stereo not given) ?
CCHF vOTU inh-1: inactive; RecA splice inh: inactive; DUSP3 inh: inactive; 3CLpro inhibitor: inactive

Results for O=c1c2cc([N+](=O)[O-])cc([N+](=O)[O-])c2[nH]n1-c1ccccc1 ?
CCHF vOTU inh-1: inactive; RecA splice inh: inactive; DUSP3 inh: inactive; 3CLpro inhibitor: inactive

Results for COc1cc(OC)cc(C(=O)N[C@H](C(=O)OCC(=O)Nc2ccc3c(c2)OCO3)C(C)C)c1 ?
CCHF vOTU inh-1: inactive

Results for COC(=O)[C@]12C[C@H](CC(=O)N3CCOCC3)C(=O)N(CCC3=CCCCC3)C1=C[C@H](C(C)(C)C)O[C@@H]2C ?
CCHF vOTU inh-1: 30; CCHF vOTU inh-2: inactive

Results for CCn1c(SCC(=O)c2ccc(-c3ccccc3)cc2)nnc1-c1ccccc1OC ?
CCHF vOTU inh-1: inactive

What do the screens show for `COc1ccc(NC(=O)c2ccc(OCC3CCCO3)cc2)cc1OC` (stereo not given)?
CCHF vOTU inh-1: 38; CCHF vOTU inh-2: inactive

How did O=C1NC[C@H](Cc2ccc(O)cc2)N(C[C@@H]2CCCN2C[C@H](Cc2ccc(O)cc2)N2C[C@H](Cc3ccccc3)N(CCc3ccccc3)C(=O)C2=O)C1=O do in these assays?
CCHF vOTU inh-1: 34; CCHF vOTU inh-2: inactive

Results for Cc1ccc(CNC(=O)CSc2nc(=O)n3ccc(C)cc3n2)cc1 ?
CCHF vOTU inh-1: 40; CCHF vOTU inh-2: inactive

How did O=C(NC1(C(=O)NC2CCCC2)CCCCC1)c1ccc2c(c1)OCO2 do in these assays?
CCHF vOTU inh-1: inactive; RecA splice inh: inactive; DUSP3 inh: inactive; 3CLpro inhibitor: inactive

Results for COCCOc1ccc(C(F)(F)F)cc1NC(=O)CN1C(=O)NC(C)(c2ccc3c(c2)OCO3)C1=O (stereo not given) ?
CCHF vOTU inh-1: 31; RecA splice inh: inactive; CCHF vOTU inh-2: inactive
